# This is a sample that favours compounds with a hit; in the whole collection about 0.93% have one here.
# RPL19A-GFP yeast – RPL19A-GFP expression modulators in yeast, primary screen, cell-based, S. cerevisiae, multiplex flow cytometry, MLPCN; AID 2025, 2009; percent response vs DMSO, % at 10 µM; S. cerevisiae RPL19A-GFP strain, 3 h; stronger effect = lower value; 330,000 compounds, 0.3% hits;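 active = percent response vs DMSO below 50%; inconclusive = fewer than 70 events counted for the yeast strain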;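 also: median channel GFP fluorescence of the barcoded RPL19A-GFP strain; lower means less RPL19A-GFP as with rapamycin TOR inhibition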
# MEP2 TOR yeast – modulators of MEP2-GFP levels in yeast, primary screen, S. cerevisiae, multiplex flow cytometry, MLPCN library. GFP response vs DMSO, % at 10 µM. S. cerevisiae MEP2-GFP strain, 3 h; 100% = DMSO control level. 330,000 compounds, 0.51% hits. AID 2016, 2009;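 active = GFP response versus DMSO above a set limit, roughly screen mean plus 3 SD, cut at about 180% in these data; inconclusive = fewer than 70 cells counted for a yeast strain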;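 also: median GFP fluorescence of the barcode-gated MEP2-GFP cells per well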
# LAP4 TOR yeast – modulators of LAP4-GFP expression in yeast, primary screen, S. cerevisiae, multiplex flow cytometry, MLPCN library. 3 h; median GFP as percent of DMSO wells. GFP response vs DMSO, % at 10 µM. 320,000 compounds, 0.34% hits. AID 2023, 2009;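 active = GFP response vs DMSO above a set limit, about the screen mean plus 3 SD, cut at about 150% in these data; inconclusive = under 70 cell events counted for the yeast strain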
# AGP1-GFP MLPCN – modulators of AGP1-GFP expression in yeast TOR pathway, primary screen, cell-based, multiplex flow cytometry, S. cerevisiae, MLPCN library | 3 h; GFP as percent of DMSO wells | GFP response vs DMSO, % at 10 µM | 320,000 compounds, 0.02% hits;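 active = GFP response relative to DMSO above a set limit, near screen average plus 3 SD, cut at about 150% in these data; inconclusive = fewer than 70 cells counted for the yeast strain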;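 also: median GFP channel fluorescence of the gated AGP1 strain per well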
# CIT2-GFP yeast – modulators of CIT2-GFP expression in yeast, primary screen, S. cerevisiae, GFP fusion, multiplex flow cytometry, MLPCN library | 320,000 compounds, 0.065% hits | GFP response vs DMSO, % at 10 µM | S. cerevisiae CIT2-GFP strain, 3 h; 100 means same as DMSO wells;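 active = GFP response relative to DMSO above a set limit, near the screen mean plus 3 SD, cut at about 150% in these data; inconclusive = Fewer than 70 cells measured for a yeast strain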;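 also: ratio of well median GFP fluorescence to mean of DMSO wells on the plate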
# Hits are given with their value; . = inactive; ? = inconclusive; / = no result given; [ ] = remark or other dose.
SMILES,RPL19A-GFP yeast,MEP2 TOR yeast,LAP4 TOR yeast,AGP1-GFP MLPCN,CIT2-GFP yeast
C[C@@H](C(=O)Nc1nc2ccc(F)cc2s1)N1C(=O)C2CC=CCC2C1=O (stereo not given in full),.,612.4,188.9,155.6,.
Cc1ccccc1OCC(=O)NCCN1CCCC1,13.7[may fluoresce violet],?,?,?,?
COc1ccccc1N1CCN(CCCNC(=O)C2CCCN(c3ncnc4c3nc3n4CCCCC3)C2)CC1 (stereo not given),.,.,.,.,.
CCOc1ccccc1CN1CCN(CC2=Cc3cc(OC)ccc3OC2)CC1CCO (stereo not given),.,205[may fluoresce violet],.,.,?
Cc1cccn2c(=O)c(/C=C(\C#N)C(=O)NCc3ccco3)c(N3CCCCC3)nc12,.,178[may fluoresce violet],.,.,?
O=C(CCCNC(=O)c1ccc(Cl)cc1)Nc1ccccc1F,.,.,.,.,.
COc1ccc(S(=O)(=O)N(C)C)cc1NC(=O)COC(=O)Cn1cnc2ccccc2c1=O,.,.,.,.,.
C/C(=N\NC(=O)c1ccc(Cl)c(Cl)c1)c1ccccn1,.,.,285,.,.
COc1ccc(N=Cc2cc(Cc3ccccc3Cl)cc([N+](=O)[O-])c2O)cc1OC,.,234.5,.,.,.
Cc1oc(-c2cccc(Cl)c2)nc1CN1CCC(C(=O)NCCCN2CC(C)CC(C)C2)CC1 (stereo not given),17[may fluoresce violet],190[may fluoresce violet],.,?,?
Cc1cccc(N=c2oc3cc(O)ccc3cc2C(N)=O)c1,40,.,.,.,.
Cc1cccc(C2=NC(C(F)(F)F)(C(F)(F)F)c3c(n(-c4ccc(F)cc4)c(=O)[nH]c3=O)N2)c1,.,221.7[may fluoresce violet],.,?,?
O=C1C2C(C(=O)N1/N=C/c1cc(Br)cc([N+](=O)[O-])c1O)C1C=CC2C12CC2 (stereo not given),.,193.4[may fluoresce violet],.,/,?
O=C(CNS(=O)(=O)c1ccc(F)cc1)N1CCCCCC1,.,.,.,.,.
CCc1ccc(N(CC(=O)NCc2ccc3c(c2)OCO3)C(=O)c2csnn2)cc1,.,.,.,.,.
Cc1ccc(NC(=O)CC2Oc3ccc(C)cc3NC2=O)c(C)c1 (stereo not given),.,.,.,.,.
O=C(NC(=S)Nc1ccc2[nH]c(=O)[nH]c2c1)c1ccccc1[N+](=O)[O-],.,.,.,.,.
Cc1ccc(NC(=O)COc2ccc(Br)cc2C)cc1,.,243.4,.,.,.
CC(=O)CC1=NC(C)(C)Cc2ccccc21,.,.,.,.,.
CCOc1cc(/C=C2\SC(=NC)N(C)C2=O)cc(Cl)c1OC(C)=O,.,.,.,.,.
NC(=O)CC(NC(=O)Cc1ccc(Br)cc1)c1ccc(N2CCC(N3CCCC3)CC2)c([N+](=O)[O-])c1 (stereo not given),.,.,.,.,.
CCCC(O)(CCC)C(=O)NNc1ccc(C)cc1,.,.,.,.,.
COCCNC(=O)c1ccc(CS(=O)(=O)c2ccc(OC)cc2)o1,.,.,.,.,.
Oc1c(Br)cc(Br)cc1/C=N/c1nc2c(s1)CCCC2,47[may fluoresce violet],.,.,.,?
Nc1nc(NCc2ccco2)nc(Nc2ccccc2)c1[N+](=O)[O-],.,.,.,.,.
SMILES,RPL19A-GFP yeast,MEP2 TOR yeast,LAP4 TOR yeast,AGP1-GFP MLPCN,CIT2-GFP yeast
O=C(C1CCN(Cc2ccc(F)cc2)CC1)N(CCc1ccccc1)Cc1ccccc1,.,.,.,.,.
COc1ccc(-c2nnc(SCC(=O)NC3CCCCC3)o2)cc1,.,200[may fluoresce violet],.,.,?
O=C(CCCC(=O)OCC(F)(F)C(F)F)Nc1ccc(NC(=O)CCCC(=O)OCC(F)(F)C(F)F)cc1,.,.,.,.,.
COc1cc2c(cc1OC)C(Cc1ccc(O)c(Oc3ccc(C[C@H]4c5cc(OC)c(OC)cc5CCN4C)cc3)c1)N(C)CC2 (stereo not given in full),.,.,.,.,.
CCCCOC1CC(c2ccc(OCc3ccc(OC)cc3)c(OC)c2)N(C)O1 (stereo not given),.,.,.,.,.
O=[N+]([O-])c1cc2cccnc2c2ncccc12,.,.,.,.,.
COc1ccc(C2/C(=C(/O)c3ccccc3)C(=O)C(=O)N2CCO)cc1 (stereo not given),.,211.5[may fluoresce violet],.,.,?
Cc1c(C)c2ccc(OCC(=O)NCCCn3ccnc3)cc2oc1=O,48.4,.,.,.,.
O=C(O)c1cccc(S(=O)(=O)Nc2ccccc2Cc2ccccc2)c1,.,265[may fluoresce violet],.,.,?
Cc1nnc(SCc2ccc(F)cc2Cl)s1,19[may fluoresce violet],181[may fluoresce violet],.,?,?
CCc1ccc(NC(=O)COC(=O)C2(c3ccc(Cl)cc3)CCCC2)cc1,.,.,.,.,?
CN1CCN(c2ccc(S(=O)(=O)N3CCCCC3)cn2)CC1,.,207.8[may fluoresce violet],.,/,?
